{"source": "paper PMC4336329", "about": "(PLoS ONE, 2015)", "note": "Hit rate of the full screen: of about 310,000 compounds, about 14,000 (4.5%) showed an effect of 50% or more. The effect is printed as a negative number. The entries come from a sample that favours strong results as a whole.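 Also: peak tail current of the secondary pulse compared with the same well before compound.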"}
{"target": "human ether-à-go-go-related gene (hERG) potassium channel (human, UniProt Q12809)", "sequence (Q12809 whole entry, looked up)": "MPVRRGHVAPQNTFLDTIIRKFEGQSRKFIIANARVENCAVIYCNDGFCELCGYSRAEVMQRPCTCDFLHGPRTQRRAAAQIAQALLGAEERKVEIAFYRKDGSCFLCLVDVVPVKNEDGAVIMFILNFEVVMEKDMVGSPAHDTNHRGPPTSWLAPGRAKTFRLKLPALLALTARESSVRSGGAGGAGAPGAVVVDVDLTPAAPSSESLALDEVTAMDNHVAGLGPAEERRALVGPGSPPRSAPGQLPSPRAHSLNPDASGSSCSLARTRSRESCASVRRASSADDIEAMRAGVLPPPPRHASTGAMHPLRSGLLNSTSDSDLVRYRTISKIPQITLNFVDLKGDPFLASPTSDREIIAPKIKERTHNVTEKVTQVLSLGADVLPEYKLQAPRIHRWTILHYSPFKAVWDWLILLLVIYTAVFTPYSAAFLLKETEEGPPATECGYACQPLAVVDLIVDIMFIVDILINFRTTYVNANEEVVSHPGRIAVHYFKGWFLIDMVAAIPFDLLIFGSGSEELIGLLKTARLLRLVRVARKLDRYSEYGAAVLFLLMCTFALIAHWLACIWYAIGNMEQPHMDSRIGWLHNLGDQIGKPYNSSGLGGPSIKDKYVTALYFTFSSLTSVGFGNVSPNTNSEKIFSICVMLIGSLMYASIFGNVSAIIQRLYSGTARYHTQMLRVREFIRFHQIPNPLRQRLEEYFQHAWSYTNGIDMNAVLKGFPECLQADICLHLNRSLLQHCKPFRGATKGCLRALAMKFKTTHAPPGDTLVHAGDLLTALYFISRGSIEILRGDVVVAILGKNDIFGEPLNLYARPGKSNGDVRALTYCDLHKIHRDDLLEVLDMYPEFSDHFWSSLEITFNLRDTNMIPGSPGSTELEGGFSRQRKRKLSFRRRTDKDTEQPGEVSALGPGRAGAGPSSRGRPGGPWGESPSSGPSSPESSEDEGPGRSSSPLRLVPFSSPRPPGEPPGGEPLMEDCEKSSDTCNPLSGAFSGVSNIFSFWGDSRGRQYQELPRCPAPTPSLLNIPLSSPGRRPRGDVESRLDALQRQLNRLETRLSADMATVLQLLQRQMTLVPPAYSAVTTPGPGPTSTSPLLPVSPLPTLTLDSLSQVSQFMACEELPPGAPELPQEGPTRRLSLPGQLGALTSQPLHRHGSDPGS", "assay": "primary screen, population patch clamp on CHO cells stably expressing hERG; higher = less effect of the substance", "units": {"hERG current change (%, negative = inhibition) at 10uM": "%"}}
{"smiles": "CCC(C)C(NC(=O)CCCNC(=O)CCC(=O)OC1O[C@H]2OC3(C)CC[C@H]4[C@H](C)CCC(C1C)C24OO3)C(=O)O", "note": "(stereo partly drawn)", "hERG current change (%, negative = inhibition) at 10uM": 4.12}
{"smiles": "COc1ccc(Cl)cc1NC(=O)COC(=O)c1c(-c2ccccc2)noc1C", "hERG current change (%, negative = inhibition) at 10uM": -2.53}
{"smiles": "CCCc1c(C)nc2ccc(OC)cc2c1SCCC(=O)O", "hERG current change (%, negative = inhibition) at 10uM": 10.4}
{"smiles": "O=C(O)c1ccc[nH]c1=S", "hERG current change (%, negative = inhibition) at 10uM": 10.3}
{"smiles": "Cc1ccc(S(=O)(=O)NC2=NCN(CCOC(=O)c3ccc([N+](=O)[O-])cc3)CN2)cc1", "hERG current change (%, negative = inhibition) at 10uM": 12.7}
{"smiles": "COc1ccc(C(=O)NC(C)c2ccc(-n3ccnc3)cc2)cc1[N+](=O)[O-]", "note": "(stereo not drawn)", "hERG current change (%, negative = inhibition) at 10uM": -77.9}
{"smiles": "N#C/C(=C\\N1CCCCC1)S(=O)(=O)c1ccc(Cl)cc1", "hERG current change (%, negative = inhibition) at 10uM": 15.6}
{"smiles": "CCOc1ccc(CN(C)C(=O)Cc2c[nH]c3ccccc23)cc1", "hERG current change (%, negative = inhibition) at 10uM": 12}
{"smiles": "Cc1ccc2cc(CN(CCN3CCCC3)C(=O)Nc3ccccc3)c(=O)[nH]c2c1C", "hERG current change (%, negative = inhibition) at 10uM": -57.8}
{"smiles": "CCN(CC)CCCCCCCCOC(=O)c1cc(OC)c(OC)c(OC)c1.Cl", "hERG current change (%, negative = inhibition) at 10uM": -50.1}
{"smiles": "Cc1ccc(C2/C(=C(/O)c3ccccc3)C(=O)C(=O)N2CCN2CCOCC2)o1", "note": "(stereo not drawn)", "hERG current change (%, negative = inhibition) at 10uM": -2.22}
{"smiles": "O=C1c2ccccc2S(=O)(=O)N1CC(O)Cn1c2ccccc2c2ccccc21", "note": "(stereo not drawn)", "hERG current change (%, negative = inhibition) at 10uM": 3.03}
{"smiles": "CC(NC(=O)CNC(=O)c1ccccc1F)c1ccc(-n2ccnc2)cc1", "note": "(stereo not drawn)", "hERG current change (%, negative = inhibition) at 10uM": -64}
{"smiles": "Cc1onc(-c2ccccc2)c1C(=O)OCC(=O)NC(C)c1ccc(Cl)cc1", "note": "(stereo not drawn)", "hERG current change (%, negative = inhibition) at 10uM": -7.03}
{"smiles": "O=C(Nc1ccc2c(c1)C(=O)OC2)c1ccc(C(F)(F)F)cc1", "hERG current change (%, negative = inhibition) at 10uM": 17.3}
{"smiles": "COC(=O)[C@@H](NC(=O)c1ccc2c(c1)S(=O)(=O)c1ccccc1C2=O)C(C)C", "hERG current change (%, negative = inhibition) at 10uM": 8.57}
{"smiles": "C=CCc1ccccc1OCC(O)CN1CCN(CCN2C(=O)c3cccc4cccc(c34)C2=O)CC1.Cl", "note": "(stereo not drawn)", "hERG current change (%, negative = inhibition) at 10uM": -57.8}
{"smiles": "CCc1ccc(-c2cc(C)no2)cc1S(=O)(=O)N1CCN(c2ccccn2)CC1", "hERG current change (%, negative = inhibition) at 10uM": 4.29}
{"smiles": "Brc1ccc(C2C3=C(Nc4ncnn42)c2ccccc2OC3c2ccncc2)cc1", "note": "(stereo not drawn)", "hERG current change (%, negative = inhibition) at 10uM": -32}
{"smiles": "Cl.OC(COc1ccccc1F)CN1CCC(Cc2ccccc2)CC1", "note": "(stereo not drawn)", "hERG current change (%, negative = inhibition) at 10uM": -76.2}
{"smiles": "CC(C)(C)NC(=O)C(c1cccs1)N(C(=O)c1csnn1)c1cccc(F)c1", "note": "(stereo not drawn)", "hERG current change (%, negative = inhibition) at 10uM": -7.68}
{"smiles": "Cc1c(OCC(=O)NCC(O)c2ccccc2)ccc2c3c(c(=O)oc12)CCC3", "note": "(stereo not drawn)", "hERG current change (%, negative = inhibition) at 10uM": -8.23}
{"smiles": "Fc1ccc(CCNCc2ccc(Br)cc2)cc1", "hERG current change (%, negative = inhibition) at 10uM": -53.8}
{"smiles": "Cc1csc(=O)n1CC(=O)OC(C)C(=O)Nc1ccc(F)c(F)c1F", "note": "(stereo not drawn)", "hERG current change (%, negative = inhibition) at 10uM": -4.29}
{"smiles": "Cc1cc(C)nc(-n2nc(C)cc2NC(=O)CN2CCCC(C)C2)n1", "note": "(stereo not drawn)", "hERG current change (%, negative = inhibition) at 10uM": -56}
{"smiles": "Cc1ccccc1NC(=O)C1CCN(c2cc(-c3ccccc3)nc3ncnn23)CC1", "hERG current change (%, negative = inhibition) at 10uM": -8.86}
{"smiles": "O=C(c1ccc(N2CCN(C(=O)c3cccc(F)c3)CC2)cc1)c1cccc(F)c1", "hERG current change (%, negative = inhibition) at 10uM": -12.5}
{"smiles": "CC(CN1C(C)CCCC1C)OC(=O)c1ccc(Cl)cc1", "note": "(stereo not drawn)", "hERG current change (%, negative = inhibition) at 10uM": -44.8}
{"smiles": "CCN(CC)CCN(C(=O)CCS(=O)(=O)c1ccccc1)c1nc2cc3c(cc2s1)OCO3.Cl", "hERG current change (%, negative = inhibition) at 10uM": -20.6}
{"smiles": "CCCCCCN1CC(=O)N2Cc3[nH]c4ccccc4c3C[C@H]2C1=O", "hERG current change (%, negative = inhibition) at 10uM": -9.11}
{"smiles": "O=C(Nc1ccc(S(=O)(=O)Nc2ncccn2)cc1)C1COc2ccccc2O1", "note": "(stereo not drawn)", "hERG current change (%, negative = inhibition) at 10uM": 11.1}
{"smiles": "O=C(Nc1nnc(Cc2ccccc2F)s1)c1ccccc1Cl", "hERG current change (%, negative = inhibition) at 10uM": 12.6}
{"smiles": "CCOC(=O)C1CSC(CC(=O)Nc2ccc(Cl)c(Cl)c2)C(=O)N1", "note": "(stereo not drawn)", "hERG current change (%, negative = inhibition) at 10uM": -24.2}
{"smiles": "O=c1n(-c2cccc(Cl)c2)c(=O)n2n1CCC2", "hERG current change (%, negative = inhibition) at 10uM": -6.81}
{"smiles": "CCC(C)NC(=O)CSC1=Nc2ccccc2C2=NC(CC(=O)NCc3ccccc3)C(=O)N12", "note": "(stereo not drawn)", "hERG current change (%, negative = inhibition) at 10uM": -0.668}
{"smiles": "COc1ccc(CCNC(=O)CN2CCN(Cc3ccccc3F)C2=O)cc1OC", "hERG current change (%, negative = inhibition) at 10uM": 8.26}
{"smiles": "CCOc1ccc(CNc2nc3ccccc3n2C)cc1", "hERG current change (%, negative = inhibition) at 10uM": -31.4}
{"smiles": "COc1ccc(C(C)NC(=O)c2ccc(Cl)cc2)cc1OC", "note": "(stereo not drawn)", "hERG current change (%, negative = inhibition) at 10uM": 0.0898}
{"smiles": "CCCN(Cc1nnc(-c2ccccc2Cl)o1)C(=O)c1cc2ccccc2o1", "hERG current change (%, negative = inhibition) at 10uM": -17}
{"smiles": "CC1CCCC(C)N1C(=O)CSc1nc2c(c(=O)n(C)c(=O)n2C)n1C", "note": "(stereo not drawn)", "hERG current change (%, negative = inhibition) at 10uM": 5.34}
{"smiles": "Cc1cccc(NC(=O)c2ccc(S(=O)(=O)N3CCC(C)CC3)cc2)n1", "hERG current change (%, negative = inhibition) at 10uM": -59.2}
{"smiles": "O=C(O)c1ccc(N2C(=O)CC(SC(=NCc3ccc4c(c3)OCO4)Nc3ccccc3)C2=O)cc1", "note": "(stereo not drawn)", "hERG current change (%, negative = inhibition) at 10uM": 13.9}
{"smiles": "Cc1c(N=Cc2ccc(-c3ccc(Cl)cc3)o2)c(=O)n(-c2ccccc2)n1C", "hERG current change (%, negative = inhibition) at 10uM": -15.3}
{"smiles": "CCN(CC)CCOCCOc1ccc(Cl)c2ccccc12", "hERG current change (%, negative = inhibition) at 10uM": -68}
{"smiles": "O=C(c1cc(-c2ccccc2)nn1CC1CC(c2cccnc2)=NO1)N1CCOCC1", "note": "(stereo not drawn)", "hERG current change (%, negative = inhibition) at 10uM": -4.25}
